The text below walks through data of PubChem BioAssay AID602440 (Sanford-Burnham Center for Chemical Genomics, 2012).

Screen size: about 360,000 compounds; about 2,300 (0.64%) were called active. Many of the other results were omitted from the sample, so actives are more common in it than they were. Unmarked numbers belong to inactive results. Rule as the data show it: active = inhibition mostly above about 40% (no sharp cut-off); inactive = mostly below about 27%.

Sequence of Sentrin-specific protease 8 (Homo sapiens) (Q96LD8 whole entry, looked up): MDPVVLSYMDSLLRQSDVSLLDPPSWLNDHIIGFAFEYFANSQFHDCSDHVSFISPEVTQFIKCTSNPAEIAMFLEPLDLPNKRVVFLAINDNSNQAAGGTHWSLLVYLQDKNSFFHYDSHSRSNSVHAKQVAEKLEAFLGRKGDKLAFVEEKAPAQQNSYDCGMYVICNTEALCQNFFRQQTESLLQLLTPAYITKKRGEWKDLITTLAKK

The assay concerns the target Sentrin-specific protease 8 (Homo sapiens) (UniProt Q96LD8). Briefly: blockers of SENP8 deneddylase activity – biochemical, fluorescence, Nedd8 protein substrate, uHTS, primary screen (AID 602440). Conditions: recombinant SENP8, Nedd8 substrate fluorescence; at 20 µM; active compounds read high.
Broadly, the inhibition is the relative decrease from the control value, in per cent. As for `O=C(CCC(=O)OCc1cccc(C(=O)Oc2ccccc2)c1)Nc1cccc2ccccc12`, the inhibition was -5.4%.
The same measure for `Cc1cccc(OCC(=O)NC(=S)Nc2ccccc2N2CCOCC2)c1`: 43.3% (active); for `CC(C)Cc1nnc(NC(=O)CCNC(=O)c2ccccc2Cl)s1`: 8.4%; for `COC(=O)[C@]12CCCCC=C1N(CCC1=CCCCC1)C(=O)[C@H](CC(=O)NCC1CCCCC1)C2`: 10.5%.
In the case of `COc1ccc(OC)c(NC(=O)c2cccc(S(=O)(=O)N3CCN(C(C)=O)CC3)c2)c1` it was 13.3%; in that of `CC1CCN(c2ccc3c(c2)S(=O)(=O)c2cc(C(=O)O)ccc2C3=O)CC1`, -15.6%.
The same measure for `O=C(CSc1ccc([N+](=O)[O-])cn1)Nc1ccc(N2CCOCC2)cc1`: 37.7%.
Regarding `COc1cccc(N2C(=O)CC(N3CCc4ccccc4C3)C2=O)c1` (stereo not given), the inhibition is 11.5%.
In the case of `COc1ccc(C(=O)c2c3ccc([N+](=O)[O-])cc3[n+]([O-])n2CCCN)cc1` it was 48.4% (active).
The same measure for `Cc1ccc(NC(=S)N(CCCN2CCCC2)Cc2cccn2Cc2ccc(Cl)cc2)cc1`: 14.9%; for `CC1Cc2[nH][nH]c(=O)c2C(C2CC2)O1` (stereo not given): 19.9%; for `C=CCOc1ccc(C(=O)Nc2ccccc2C(=O)N2CCCC2)cc1`: 0.4%.
In the case of `CCC(C)[C@H](NC(=O)N1c2ccccc2NC(=O)[C@@H]1C(C)C)C(=O)N[C@@H](Cc1ccccc1)C(=O)O` (stereo not given in full) it was 53.4% (active); in that of `O=P(O)(CP(=O)(c1ccccc1)c1ccccc1)c1ccccc1O`, 41.1% (active).
Take `NNC(=O)CNC(c1ccccc1)c1cc(Cl)ccc1NC(=O)c1ccccc1` (stereo not given): the inhibition is 2.6%.
Consider `Cc1ccc(N(C(=O)CC2NC(=O)NC2=O)C2(C(=O)NC3CCCC3)CCCCC2)cc1` (stereo not given), for which the inhibition was 21.4%.
The same measure for `CCc1ccccc1NC(=O)NCCN1CCCCC1`: 12.7%; for `OC(c1ccccc1)C(CN1CCOCC1)c1ccccc1` (stereo not given): 9.9%.
Turning to `CCOC(=O)c1c(C)[nH]c2c1-c1ccccc1C(=O)C2=O`, the inhibition was 121% (active).
For `O=C(O)c1cc(S(=O)(=O)Nc2ccc3cn[nH]c3c2)ccc1Br`, the inhibition was -90.8%.
As for `CCCCn1c(N)c(N(CC(C)C)C(=O)c2ccc(Br)o2)c(=O)[nH]c1=O`, the inhibition is -3.8%.
Turning to `CC(C)[C@H](NC(=O)OCc1ccccc1)C(=O)OCc1ccccc1`, the inhibition is 5.8%.
In the case of `CN1CCN(S(=O)(=O)c2ccc(N3CCN(c4ccccc4O)CC3)c([N+](=O)[O-])c2)CC1` it was 39.2% (active); in that of `Cc1ccc(NC(=O)CCN2C(=O)c3ccccc3C2=O)cc1C`, 14.4%; in that of `Cc1ccc(N(C(=O)c2ccc(S(=O)(=O)N(C)C)cc2)C2C=CS(=O)(=O)C2)cc1` (stereo not given), 9.3%.
Turning to `O=C1CCCC(O)=C1N=Nc1ccc(S(=O)(=O)N2CCOCC2)cc1`, the inhibition was 43.2% (active).
In the case of `CC(C)(C)NC(=O)NC(=O)COC(=O)C1(C)CC1(Cl)Cl` (stereo not given) it was 12.9%; in that of `Oc1ccc(C2Nc3cccc4cccc(c34)N2)cc1`, 63.3% (active).
For `CCN(CC(=O)NC(C)C)C(=O)c1cc(S(=O)(=O)N2CCCCC2)ccc1N1CCCCC1`, the inhibition was 2.8%.
With `Cc1n[nH]c(C)c1S(=O)(=O)N1CCCC(C(=O)Nc2ccc(Br)cc2)C1` (stereo not given), the inhibition is 13.4%.
`N#Cc1c(N)nc2c3c(sc(=N)c2c1N)NC(=O)CC3c1ccccc1Cl` (stereo not given): the inhibition was -174%.
For `CCc1cc2c(SCC(=O)Nc3ncc(Cl)c(C)c3Cl)ncnc2s1`, the inhibition was -2.9%.
The same measure for `CCCC(O)(c1ccc(OC)cc1)C(CN(C)C)c1ccccc1` (stereo not given): 10.7%; for `CCCCN1CC(C)(C)[C@H](CC(=O)Nc2ccc(Br)cc2)C1=O`: 15.8%; for `O=C(c1ccccc1F)N(Cc1ccccc1)Cc1ccccc1`: 7.7%.
Consider `CCOc1ccc(C(=O)CCN2CCOCC2)cc1`, for which the inhibition was 5.4%.
Regarding `O=C(Nc1ccc(C(=O)NCc2ccccc2Cl)cc1)C1=CSCCO1`, the inhibition is -35.3%.
For `Cc1ccc(CNC(=O)C2(C(F)(F)F)C/C(=C\Cc3ccccc3)CCCO2)o1` (stereo not given), the inhibition was 12.6%.
In the case of `CC(=O)Nc1ccc(NC(=O)COc2ccc(S(=O)(=O)NC(C)c3ccccc3)cc2)cc1` (stereo not given), the inhibition was 8.8%.
The same measure for `Cc1ccc(C(=O)COC(=O)CCCC(=O)NC2CCCCC2)cc1[N+](=O)[O-]`: 19.6%; for `CCn1c(C)nc2c1C(=O)c1ccccc1C2=O`: 53.2% (active); for `COc1ccc(-c2c(C)nn3c(N4CCC(C(=O)N5CCCCC5)CC4)cc(C)nc23)cc1OC`: -21.1%.
The same measure for `O=C(CSc1nnnn1C1CCCC1)Nc1ccc2c(c1)OCCO2`: 7%; for `CC(C)c1nc2oc3c(N4CCN(C)CC4)ncnc3c2c2c1CCC2`: -130%.
The same measure for `CCN1C(=O)[C@H]2[C@@H](c3ccc(C(F)(F)F)cc3)N[C@]3(CCCN(Cc4ccc(Br)cc4)C3=O)[C@H]2C1=O`: 3.9%; for `Cc1cc(F)ccc1NC(=S)NCCc1ccccc1`: 8%; for `Cc1ccc(-c2nn(-c3cccc(F)c3)cc2CNCCc2ccncc2)o1`: -178%.
On to `Cc1cc2c(cc1C)N(C(=O)CN1C(=O)c3ccccc3C1=O)C(C)(C)c1ssc(=S)c1-2`, for which the inhibition was 41.6% (active).
The same measure for `OCC1(Cc2ccccc2)CCN(Cc2cc3ccccc3o2)CC1`: 3.7%; for `COCCCNC(=O)CNC(=S)N(Cc1cc(OC)c(OC)c(OC)c1)C1CCCC1`: 4.9%.
As for `O=C(CCC1CCCC1)N=C1SC2CS(=O)(=O)CC2N1Cc1ccccc1` (stereo not given), the inhibition is 8.9%.
`CCOc1ccc(C(CC(=O)O)NC(=O)C23CC4CC(CC(C4)C2)C3)cc1OC` (stereo not given): the inhibition was 9%.
In the case of `COc1cccc(N2CC(C(=O)NCc3n[nH]c(=O)c4ccccc34)CC2=O)c1` (stereo not given) it was -0.8%; in that of `Cc1cccc(C)c1NC(=O)CNC(=O)C1CCCC1`, 11.2%; in that of `CCCc1cc(=O)[nH]c(SCC(=O)c2c(N)n(CC(C)C)c(=O)n(C)c2=O)n1`, 2.3%.
